# Data taken from PubChem BioAssay AID1159580 (chemical genetic matrix, 2015).
# Values joined by “and” are separate entries in the source; they are usually repeats but may differ in a detail not shown here. Equal entries are not always repeated. Out of some 5,500 compounds screened, about 2,000 (36%) were called active. About 18% were inconclusive and are not listed. The list shows a part of the results. A number with no mark means an inactive call. Rule as the data show it: active = normalized growth mostly below about 0.91 (no sharp cut-off); inconclusive = no clear call, values can overlap the other calls; inactive = mostly above about 0.92.
# Test: chemical genetic growth profiling, strain panel (AID 1159580);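 also: tested at 20 µM; growth read once vehicle control cultures reached saturation at 30 °C; 1 = growth at the plate median or of vehicle wells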
# Conditions: S. cerevisiae deletion strains, growth OD
structure (smiles),measurement,setting,value
CCN(CC)C(C)CN1c2ccccc2Sc2ccccc21 (configuration not stated),normalized growth,"locus YAL013W, strain DEP1, stronger effect = lower value",0.983
same,normalized growth,"locus YAL021C, strain ccr4, stronger effect = lower value",0.399 (active)
same,normalized growth,"locus YAL026C, strain drs2, stronger effect = lower value",0.77 (active)
same,normalized growth,"locus YAL030W, strain snc1, stronger effect = lower value",0.965
same,normalized growth,"locus YBL061C, strain skt5, stronger effect = lower value",0.909 (active)
same,normalized growth,"locus YBR009C, strain hhf1, stronger effect = lower value",0.925
same,normalized growth,"locus YBR021W, strain FUR4, stronger effect = lower value",0.852
same,normalized growth,"locus YBR023C, strain chs3, stronger effect = lower value",0.889 (active)
same,normalized growth,"locus YBR171W, strain sec66, stronger effect = lower value",0.998
same,normalized growth,"locus YBR229C, strain ROT2, stronger effect = lower value",0.982
same,normalized growth,"locus YBR231C, strain swc5, stronger effect = lower value",0.937
same,normalized growth,"locus YBR279W, strain paf1, stronger effect = lower value",0.896 (active)
same,normalized growth,"locus YCL011C, strain gbp2, stronger effect = lower value",0.953
same,normalized growth,"locus YCL016C, strain dcc1, stronger effect = lower value",0.923
same,normalized growth,"locus YCL029C, strain bik1, stronger effect = lower value",0.933
same,normalized growth,"locus YCL061C, strain MRC1, stronger effect = lower value",0.932
same,normalized growth,"locus YCL069W, strain vba3, stronger effect = lower value",0.947
same,normalized growth,"locus YCR088W, strain abp1, stronger effect = lower value",0.986
same,normalized growth,"locus YDL005C, strain med2, stronger effect = lower value",1
same,normalized growth,"locus YDL035C, strain GPR1, stronger effect = lower value",0.917
same,normalized growth,"locus YDL040C, strain nat1, stronger effect = lower value",1
same,normalized growth,"locus YDL074C, strain BRE1, stronger effect = lower value",0.864
same,normalized growth,"locus YDL101C, strain DUN1, stronger effect = lower value",0.978
same,normalized growth,"locus YDL134C, strain PPH21, stronger effect = lower value",0.966
same,normalized growth,"locus YDL185W, strain tfp1, stronger effect = lower value",0.947
same,normalized growth,"locus YDL192W, strain arf1, stronger effect = lower value",0.97
same,normalized growth,"locus YDR001C, strain nth1, stronger effect = lower value",0.987
same,normalized growth,"locus YDR069C, strain doa4, stronger effect = lower value",0.973
same,normalized growth,"locus YDR101C, strain arx1, stronger effect = lower value",0.967
same,normalized growth,"locus YDR137W, strain rgp1, stronger effect = lower value",1.14
same,normalized growth,"locus YDR150W, strain NUM1, stronger effect = lower value",0.977
same,normalized growth,"locus YDR159W, strain sac3, stronger effect = lower value",0.775 (active)
same,normalized growth,"locus YDR162C, strain NBP2, stronger effect = lower value",0.987
same,normalized growth,"locus YDR195W, strain ref2",1.23 [resistant] (active)
same,normalized growth,"locus YDR297W, strain sur2, stronger effect = lower value",0.939
same,normalized growth,"locus YDR318W, strain mcm21, stronger effect = lower value",0.926
same,normalized growth,"locus YDR334W, strain swr1, stronger effect = lower value",1.03
same,normalized growth,"locus YDR335W, strain msn5, stronger effect = lower value",0.959
same,normalized growth,"locus YDR388W, stronger effect = lower value",0.914 (active)
same,normalized growth,"locus YDR392W, strain spt3, stronger effect = lower value",0.911
same,normalized growth,"locus YDR502C, strain sam2, stronger effect = lower value",0.954
same,normalized growth,"locus YEL003W, strain gim4, stronger effect = lower value",0.984
same,normalized growth,"locus YEL037C, strain rad23, stronger effect = lower value",0.984
same,normalized growth,"locus YEL061C, strain CIN8 (second series), stronger effect = lower value",0.992
same,normalized growth,"locus YEL061C, strain CIN8, stronger effect = lower value",0.991
same,normalized growth,"locus YER015W, strain faa2, stronger effect = lower value",0.937
same,normalized growth,"locus YER016W, strain bim1, stronger effect = lower value",0.921 (active)
same,normalized growth,"locus YER110C, stronger effect = lower value",0.956
same,normalized growth,"locus YER111C, strain swi4, stronger effect = lower value",0.987
same,normalized growth,"locus YER155C, strain BEM2 (second series), stronger effect = lower value",0.751 (active)
same,normalized growth,"locus YER155C, strain BEM2, stronger effect = lower value",0.964
same,normalized growth,"locus YER167W, strain BCK2, stronger effect = lower value",0.909
same,normalized growth,"locus YFR010W, strain ubp6, stronger effect = lower value",0.914
same,normalized growth,"locus YGL078C, strain dbp3, stronger effect = lower value",0.98
same,normalized growth,"locus YGL086W, strain mad1, stronger effect = lower value",0.952
same,normalized growth,"locus YGL167C, strain pmr1, stronger effect = lower value",0.999
same,normalized growth,"locus YGL173C, strain kem1, stronger effect = lower value",0.898 (active)
same,normalized growth,"locus YGL227W, strain vid30, stronger effect = lower value",0.995
same,normalized growth,"locus YGL240W, strain doc1, stronger effect = lower value",0.799 (active)
same,normalized growth,"locus YGL248W, strain PDE1, stronger effect = lower value",0.957
same,normalized growth,"locus YGL253W, strain hxk2, stronger effect = lower value",0.907 (active)
same,normalized growth,"locus YGR078C, strain PAC10, stronger effect = lower value",0.905
same,normalized growth,"locus YGR135W, strain pre9, stronger effect = lower value",0.918
same,normalized growth,"locus YGR229C, strain SMI1, stronger effect = lower value",0.904
same,normalized growth,"locus YGR252W, strain gcn5, stronger effect = lower value",0.72 (active)
same,normalized growth,"locus YHR013C, strain ard1, stronger effect = lower value",0.972
same,normalized growth,"locus YHR027C, strain rpn1, stronger effect = lower value",0.796 (active)
same,normalized growth,"locus YHR030C, strain SLT2, stronger effect = lower value",0.976 and 1.03
same,normalized growth,"locus YHR079C, strain IRE1 (second series), stronger effect = lower value",0.935
same,normalized growth,"locus YHR079C, strain IRE1, stronger effect = lower value",1.06
same,normalized growth,"locus YHR094C, strain hxt1, stronger effect = lower value",0.95
same,normalized growth,"locus YHR129C, strain ARP1, stronger effect = lower value",0.986
same,normalized growth,"locus YHR142W, strain chs7, stronger effect = lower value",0.863 (active)
same,normalized growth,"locus YHR200W, strain rpn10, stronger effect = lower value",0.95
same,normalized growth,"locus YIL066C, strain RNR3, stronger effect = lower value",0.97
same,normalized growth,"locus YIL073C, strain SPO22, stronger effect = lower value",0.767
same,normalized growth,"locus YIL125W, strain kgd1, stronger effect = lower value",0.98
same,normalized growth,"locus YIR030C, strain dcg1, stronger effect = lower value",0.953
same,normalized growth,"locus YJL092W, strain hpr5, stronger effect = lower value",0.954
same,normalized growth,"locus YJL095W, strain BCK1 (second series), stronger effect = lower value",0.946
same,normalized growth,"locus YJL095W, strain BCK1, stronger effect = lower value",0.861 and 1.02
same,normalized growth,"locus YJL115W, strain asf1, stronger effect = lower value",0.992
same,normalized growth,"locus YJL129C, strain trk1, stronger effect = lower value",1.04
same,normalized growth,"locus YJL134W, strain LCB3, stronger effect = lower value",0.986
same,normalized growth,"locus YJL154C, strain vps35, stronger effect = lower value",0.975
same,normalized growth,"locus YJL164C, strain tpk1, stronger effect = lower value",0.928
same,normalized growth,"locus YJL166W, strain qcr8, stronger effect = lower value",0.898 (active)
same,normalized growth,"locus YJL168C, strain set2, stronger effect = lower value",0.961
same,normalized growth,"locus YJL187C, strain SWE1 (second series), stronger effect = lower value",0.957
same,normalized growth,"locus YJL187C, strain SWE1, stronger effect = lower value",0.911 (active)
same,normalized growth,"locus YJR043C, strain POL32, stronger effect = lower value",0.903
same,normalized growth,"locus YJR066W, strain TOR1, stronger effect = lower value",0.872
